Bioassay records (PubChem BioAssay)
KB-V1 cytotox = kills drug-selected multidrug resistant KB-V1 cells | KB-V1 MDR cells viability, CellTiter-Glo, 72 h | Potency, µM (doses to about 46.1 µM), hits mostly cytotoxic | 400,000 compounds, 3.4% hits | AID 1347076; also: % is scaled to controls: 0 for no effect and ±100 for the full control effect; nearly all actives have a fitted effect of over 60% in size
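In this primary screen, KB-V1 cells overexpressing P-gp are incubated with library compounds (lowest to highest concentration) for 72 h at 37 degrees C before a luminescent ATP viability read.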
KB-3-1 cytotox = KB-3-1 parental cell cytotoxicity; KB-3-1 viability, CellTiter-Glo ATP luminescence, 72 h; Potency, µM (doses to about 46.1 µM), most hits filed as cytotoxic; 400,000 compounds, 1.4% hits; also: % is scaled to controls: 0 for no effect and ±100 for the full control effect; nearly all actives have a fitted effect of over 60% in size
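Viability of parental KB-3-1 cells, measured by CellTiter-Glo luminescence, followed a 72 h incubation at 37 °C with pinned compounds in phenol-red-free DMEM containing 10% FBS.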
MCF10A rerep = DNA re-replication induction in MCF 10a cells | MCF 10A DNA re-replication, Hoechst nuclear intensity, 48 h | Potency, µM (titrated, usually from 46.1 µM), without a hit: at the highest dose activity, positive = re-replication, most hits filed as activators | 350,000 compounds, 2.9% hits; also: % of control where 0% means no effect; nearly all actives have a fitted effect of over 50% in size
SW480 rerep = induces DNA re-replication in SW480 colon adenocarcinoma cells | 340,000 compounds, 1.8% hits | Potency, µM (doses to about 46.1 µM), for the others: at the top dose re-replication activation, actives largely listed as activators | SW480 DNA re-replication, Hoechst DNA content imaging, 48 h; also: % of control where 0% means no effect; nearly all actives have a fitted effect of over 55% in size
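Hoechst fluorescence of nuclei (405 nm excitation, 500-530 nm emission) measured by plate-scanning imager after 48 hr compound exposure at 37 C; re-replication scored as increased number of nuclei with elevated intensity.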
HT1080 IDH1KD tx = HT-1080 IDH1 knockdown cell toxicity (counter line); HT-1080 IDH1 knockdown viability, ATP luminescence, 48 h; Potency, µM (highest dose often 46.1 µM), for inactives: at the highest dose activity, negative = toxicity, hits mostly cytotoxic; 360,000 compounds, 2% hits; AID 686971;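 also: 0% = DMSO wells and -100% = cell-free medium wells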
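In this qHTS, HT-1080 cells depleted of IDH1 are exposed for 48 h at 37 °C to compound titrations. Toxicity is scored from CellTiter-Glo luminescence, with DMSO as full viability and medium alone as none.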
HT1080-NT tox = kills 2HG-producing HT-1080-NT fibrosarcoma cells | HT-1080-NT fibrosarcoma viability, CellTiter-Glo ATP luminescence, 48 h | Potency, µM (series often up to 46.1 µM), without a hit: at the top dose activity, negative = less viability, actives largely listed as cytotoxic | 360,000 compounds, 1.6% hits;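 also: NT is the 2HG producing partner of a matched IDH1 knockdown line; 0% = DMSO-treated cells and -100% = media-only wells without cells; nearly all actives have a fitted effect of over 55% in size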
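750 cells/well, RPMI + 5% FBS; 2 h settle, compound pin-transfer, 48 h at 37 degrees C. CellTiter-Glo 10 min RT, luminescence. Normalized to DMSO and media-only wells.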
Active calls of the source: *; i = inactive; ? = inconclusive; nt = not tested or not shown; ! = a repeat was not active. This is a sample that favours compounds with a hit; in the whole collection about 7.9% have one here. Calls follow the shape of the dose curve; as a rule, active = well fitted curve in the direction sought with a large enough effect; inconclusive = small, poorly fitted or top-dose-only effect, or another doubt; inactive = no such curve, though single readings can be large; an effect the other way counts as inactive or inconclusive. Potency is read from the fitted curve at half-maximal effect.

SMILES | KB-V1 cytotox | KB-3-1 cytotox | MCF10A rerep | SW480 rerep | HT1080 IDH1KD tx | HT1080-NT tox
COc1ccc(C)cc1NC(=O)Cc1ccc(NC(=O)N2CCCCc3ccccc32)cc1 | i | i | nt | nt | nt | nt
CCCC(=O)N(C)c1ccc(/C=C2\C=Cc3ccccc32)cc1 | i | ? | nt | nt | nt | nt
O=C(C[n+]1ccc(Cc2ccccc2)cc1)Nc1ccc([N+](=O)[O-])cc1Cl | i | i | ? | 11% | 1% | -4%
CCOc1ccc(-c2c(C#N)c(N)nc3sc(C(=O)c4ccccc4)c(N)c23)cc1 | i | i | 1% | 10% | -1% | -5%
CCN1CCN(Cc2c(O)ccc3oc(C)c(C(=O)Nc4cccc(C(F)(F)F)c4)c23)CC1 | i | i | nt | nt | nt | nt
CCCCn1nnc(NC(=S)NC(=O)c2ccc(-c3cccc(Cl)c3Cl)o2)n1 | 15µM* | ? | 14% | -5% | 1% | -3%
OC[C@H]1O[C@@H](n2cnc3c(NCc4ccco4)ncnc32)[C@H](O)[C@@H]1O | i | 16µM* | ? | ? | 6.5µM* | 5.8µM*
Cc1ccc(S(=O)(=O)c2ccc([N+](=O)[O-])o2)cc1 | 13µM* | ? | ? | ? | 2.6µM* | 7.3µM*
COc1ccc(S(=O)(=O)N2CCCCCC2)cc1C(=O)N(C)CC(=O)Nc1ccc(Cl)c(Cl)c1 | i | i | -13% | -24% | -21% | -29%
CC(C)(C)C(=O)N1N=C(c2ccc(NS(C)(=O)=O)cc2)CC1c1cccs1 (stereo not given) | ? | i | 12% | 3% | 16µM* | ?
COc1ccc(CCNCC(=O)Nc2ccc(OC(F)(F)F)cc2)cc1OC | i | i | 23µM* | 10% | 3% | -4%
COc1ccc(-c2cc(-c3nnc(COC(=O)CC4CCCC4)o3)c3ccccc3n2)cc1OC | i | i | 15µM* | ? | 8% | 0%
COc1cc(C2C3=C(COC3=O)Oc3cc4c(cc32)OCO4)cc(OC)c1OC (stereo not given) | 0.1µM*! | 0.58µM* | 0.23µM* | 0.13µM* | ? | 0.1µM*
COc1ccc(-c2nc3ccc(NC(C)=O)cc3c(=O)n2Cc2cccc(Cl)c2)cc1COc1ccc(NC(C)=O)cc1 | nt | nt | nt | nt | -14% | -21%
Cc1n[nH]c(C)c1CCCCOc1ccccc1[N+](=O)[O-] | i | ? | -3% | 3% | -15% | -4%
O=C(CN1C(=O)CSc2ncccc21)Nc1ccccc1F | i | i | 1% | -7% | 4% | 5%
COc1ccc(C(=O)NC2CCCc3c2cnn3-c2cc(F)cc(F)c2)c(OC)c1OC (stereo not given) | 18µM* | ? | ? | 1% | ? | ?
COc1ccccc1-c1cc(C(=O)Nc2cccnc2)no1 | ? | 0.16µM* | ? | 0.52µM* | 0.25µM* | 0.32µM*
CC(C)N(Cc1ccccc1)C(=O)CCS(=O)(=O)c1cc2c(cc1Cl)NC(=O)CO2 | ? | i | nt | nt | nt | nt
Cc1ccc(CN(Cc2ccco2)c2cnc(S(C)(=O)=O)nc2C(=O)Nc2ccc(Br)cc2)o1 | ? | i | nt | nt | nt | nt
O=C(c1ccccc1)c1ccc(NCCCn2ccnc2)c([N+](=O)[O-])c1 | 5.2µM* | ? | 25% | -5% | -21% | -24%
CS(=O)(=O)C1=NSC2=NC(=O)/C(=C\c3ccc(-c4ccccc4)o3)C(=N)N21 | nt | nt | 2% | -7% | nt | nt
Cc1c(OCC(=O)NCC2CCC(C(=O)O)CC2)ccc2c(-c3ccccc3)cc(=O)oc12 (stereo not given) | i | i | 0% | -36% | -2% | -6%
COc1ccc(-c2noc(CC(=O)Nc3cc(OC)ccc3OC)n2)cc1 | i | i | nt | nt | nt | nt
CCCCCOC(=O)CSc1ncnc2c1sc1nc(N3CCOCC3)c3c(c12)CCCC3 | i | i | nt | nt | nt | nt
SMILES | KB-V1 cytotox | KB-3-1 cytotox | MCF10A rerep | SW480 rerep | HT1080 IDH1KD tx | HT1080-NT tox
COc1ccccc1CN1CCC(CNS(=O)(=O)c2cc(-c3cc(C)no3)ccc2C)CC1 | i | i | 3% | 32% | ? | ?
Cn1cc(CCNC(=O)CC2C(=O)NCCN2Cc2cccc(Oc3ccccc3)c2)cn1 (stereo not given) | i | ? | ? | 26µM* | ? | -4%
CCc1ccc2nc3n[nH]c(N)c3cc2c1 | 12µM* | ? | 1% | 1% | 3% | 1%
CCC(c1nnc(SCC(=O)NC2CCCCC2)n1Cc1ccccc1)N(C)C (stereo not given) | i | i | -2% | 7% | 4% | 0%
CCn1c(C)nc2cc(C(=O)N/N=C/c3cccc(OC)c3O)ccc21 | ? | i | ? | 1.6µM* | ? | -28%
CC1(C(=O)NS(=O)(=O)c2ccc(Cl)s2)CCN1C(=O)CCc1ccccc1 (stereo not given) | i | i | nt | nt | 9% | 15%
CC(C)CCn1c(SC(C)C#N)nc2ccccc2c1=O (stereo not given) | i | i | nt | nt | nt | nt
O=C1NC[C@H](CCCCN2C[C@@H](Cc3ccccc3)N(CC3CCCCC3)C(=O)C2=O)N(CCC2CCCCC2)C1=O | i | ? | nt | nt | -25% | -20%
C/C(N)=C(/C#N)C(=O)CSc1nc2ccccc2c(=O)n1CCCOC(C)C | i | i | 9% | 7% | 16% | 1%
COc1ccc(/C=N/NC(=O)c2ccccc2Cl)cc1CSc1nc2ccccc2s1 | 7.3µM* | 5.8µM* | 0.82µM* | 5.8µM* | ? | 4.5µM*
COc1cc(/C=N/NC(=O)CCn2c3ccccc3c3ccccc32)cc(OC)c1OC | 4.6µM* | i | 1% | 5% | -8% | -4%
COc1cc(Cl)c(CNC[C@H]2O[C@@H](n3cnc4c(=O)[nH]c(N)nc43)[C@H](O)[C@@H]2O)c(Cl)c1O | i | i | nt | nt | 27% | 20%
CCCCCCN1C[C@H](n2cc(-c3ccc(F)cc3)nn2)[C@@H](O)C[C@@H]1c1ccc(C)cc1 | ? | ? | nt | nt | 1% | -6%
CN(C)c1ccc(CNCCC(Cc2ccccc2)c2ccco2)cc1 (stereo not given) | ? | ? | ? | ? | 23µM* | 18µM*
Cc1nc2c3cc(F)ccc3n(Cc3ccccc3)c2s1 | ? | 16µM* | 19% | ? | ? | ?
COc1ccc(-c2cn[nH]c2-c2ccc(OCc3ccccc3)cc2O)cc1 | i | i | 13µM* | ? | ? | -7%
COCCn1c(SCC(=O)Nc2nc(C)c(Cl)cc2Cl)nc2ccccc21 | ? | i | 17% | -7% | -8% | -21%
Cc1ccc2c(CSc3nnc4ccccn34)cc(=O)oc2c1C | 16µM* | i | -1% | -13% | 5% | 2%
Nc1ccc(Oc2ccc3nc(-c4ccccc4)c(-c4ccccc4)nc3c2)cc1 | ? | ? | 11% | 11% | -7% | -10%
C=CCn1c(O)c(C2=c3ccccc3=NC2=O)c2ccccc21 | i | ? | ? | ? | 21µM* | 23µM*
O=C(/C=C/c1ccccc1)c1ccc(NC2=NCCCS2)cc1 | 21µM* | ? | 18µM* | ? | -16% | -11%
CN1C(=O)C(O)(C2COC(C)(C)CC2=O)c2cc(Br)ccc21 (stereo not given) | ? | 21µM* | ? | ? | ? | ?
Cc1ccc(NC(=O)c2ncn(CCCN3CCN(c4ncccn4)CC3)n2)cc1C | i | i | ? | -1% | 6% | 4%
